Experimental data as given in PubChem BioAssay (NCATS).
“And” between values parts separate entries of the source, which are not always exact repeats. Equal values may be shown once. Results filed as inconclusive are left out. A call without a number means that no potency is given here. The source made the active and inactive calls. Calls follow the shape of the dose curve; as a rule, active = well fitted inhibition curve with a large enough effect; inconclusive = small, poorly fitted or top-dose-only effect; inactive = flat fitted curve, though single readings scatter.

Test: P-glycoprotein substrates identified in KB-8-5-11 adenocarcinoma cell line, qHTS therapeutic library screen (AID 1346987); also: nearly all actives have a fitted effect of over 65% in size
Conditions: KB-8-5-11 (P-gp overexpressing) viability, CellTiter-Glo, 72 h; series mostly up to 44.5 µM
How it was run: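 P-gp-mediated resistance screen: KB-8-5-11 cells treated 72 h with compounds in dose-response. CellTiter-Glo viability.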
Potency is read from the fitted curve at half-maximal effect.

| Compound | Potency |
| --- | --- |
| CC(C)(C)Cn1c(N)nc2ccc(-c3[nH]c(C(C)(C)C)nc3-c3ccc(F)cc3)nc21 | 20.9 µM (active) and 23.1 µM (active) |
| O=c1cc(-c2ccccc2)oc2cc(O)c(O)c(O)c12 | inactive |
| CCC(CC)[C@H](NC(C)=O)[C@@H]1[C@H](O)[C@@H](C(=O)O)C[C@@H]1N=C(N)N | inactive |
| CC(C)C[C@H](CC(=O)O)C(=O)N[C@@H](Cc1c[nH]c2ccccc12)C(=O)N[C@@H](C)c1ccccc1 | inactive |
| COC[C@@H](c1ccc(C(F)(F)F)cc1)N1CCN(C2(C)CCN(C(=O)c3c(C)ncnc3C)CC2)C[C@H]1C | inactive |
| CN(C)C1CCN(C(=O)c2ccc(NC(=O)Nc3nc(N4CCOCC4)nc(N4CCOCC4)n3)cc2)CC1 | 14.8 µM (active) |
| O=C(NCc1ccccc1)c1csc(Nc2ccncn2)n1 | inactive |
| COc1cc(NC(=O)c2ccc(-c3ccc(Cl)cc3)o2)cc(OC)c1 | inactive |
| O=C(O)C=Cc1ccc(O)c(O)c1 | inactive |
| COC(=O)N[C@H](C(=O)N1CCC[C@@H]1c1ncc(-c2ccc(-c3ccc(-c4cnc([C@@H]5CCCN5C(=O)[C@@H](NC(=O)OC)C(C)C)[nH]4)cc3)cc2)[nH]1)C(C)C | inactive |
| Cc1nnc(C(C)C)n1C1C[C@H]2CC[C@@H](C1)N2CC[C@H](NC(=O)C1CCC(F)(F)CC1)c1ccccc1 (stereo partly drawn) | inactive |
| NC(=O)NN=Cc1ccc([N+](=O)[O-])o1 | inactive |
| CC(C)=CC[C@@H](O)C1=CC(=O)c2c(O)ccc(O)c2C1=O | inactive |
| O=C(O)c1cc(O)c2c(c1)C(=O)c1cccc(O)c1C2=O | inactive |
| N#Cc1ccc(NC(=O)Nc2ccccc2Br)c2n[nH]nc12 | inactive |
| O=C(O)[C@H]1O[C@H](Oc2cc3oc(-c4ccccc4)cc(=O)c3c(O)c2O)[C@H](O)[C@@H](O)[C@H]1O | inactive |
| CC(C)C(=O)Oc1ccc(CO)cc1[C@H](CCN(C(C)C)C(C)C)c1ccccc1 | inactive |
| Cc1c(NC(=O)c2ccc(C(C)(C)C)cc2)cccc1-c1cn(C)c(=O)c(Nc2ccc(C(=O)N3CCOCC3)cc2)n1 | inactive |
| CC(C)C(=O)Nc1ncc(-c2cc(C(F)F)nn2-c2c(Cl)cccc2Cl)s1 | 23.1 µM (active) |
| N[C@@]1(C(=O)O)CS(=O)(=O)[C@H]2[C@H](C(=O)O)[C@H]21 | inactive |
| COc1ccc2cc(-c3nc(-c4ccc(S(C)=O)cc4)[nH]c3-c3ccncc3)ccc2c1 (stereo not drawn) | inactive |
| O=C(O)c1c(Cl)c(Cl)c(Cl)c(Cl)c1-c1c2cc(I)c(=O)c(I)c-2oc2c(I)c(O)c(I)cc12 | inactive |
| CN[C@@H](C)C(=O)N[C@H]1CN(C(=O)CC(C)C)CC[C@H]2CC[C@@H](C(=O)NC(c3ccccc3)c3ccccc3)N2C1=O | inactive |
